Source: PubChem BioAssay AID429 (Emory University Molecular Libraries Screening Center, 2006)
Screen size: about 64,000 compounds; about 220 (0.34%) were called active. For the sample, actives were picked, then their nearest neighbours and some compounds at random. A number with no mark means an inactive call.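 How the source made its calls: active means inhibition above 50%; inactive means the rest.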

target: Heat shock protein HSP 90-alpha (Homo sapiens) (UniProt P07900); assay: Hsp90 geldanamycin-site probe displacement – cell lysate, fluorescence polarization, NCI-N417 lysate, primary screen (AID 429); conditions: NCI-N417 lysate Hsp90, Cy3B-geldanamycin FP displacement; at 30 µM; active compounds read high;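 further: 0% = tracer plus lysate wells and 100% = tracer alone without lysate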

Compound | inhibition
O=C(CC1CCCCC1)Nc1c2c(nn1-c1ccc(F)cc1)CS(=O)(=O)C2 | -1.94%
COc1ccc(-c2nc(CS(=O)CC(=O)N3CCc4ccccc4C3)c(C)o2)cc1 (stereo not given) | 0.64%
O=C(CCC(=O)OCC(F)(F)C(F)F)NCc1ccccc1 | -3.91%
CCNc1nc(N)nc(Oc2ccc(OCC)nn2)n1 | -5.57%
COc1cccc(CN2C(=O)CCC2(C)C(=O)NC2CCCCCC2)c1 (stereo not given) | -0.1%
CCCn1c(=O)c2[nH]c(-c3ccc(OCC(=O)NCCN)cc3)nc2n(CCC)c1=O | -4.59%
O=S(=O)(NCC1CCCO1)c1ccc2ccccc2c1 (stereo not given) | -3.52%
CCC(CC)C(=O)Nc1cc(C(=O)OC)cc(C(=O)OC)c1 | -13.5%
CN(C)c1nc(N)nc(CSc2nnnn2-c2cccc3ccccc23)n1 | -1.24%
CC1CCN(Cc2nc3c(c(=O)n(C)c(=O)n3C)n2Cc2cccc3ccccc23)CC1 | -1.11%
CCCC(=O)N(CCc1ccccc1)Cc1nc2ccccc2c(=O)[nH]1 | -3.96%
COc1ccccc1Oc1ccc(S(=O)(=O)Nc2cccnc2)cc1 | -4.43%
CC(=O)/C(C)=N/O | 5.45%
NS(=O)(=O)c1ccc(CCNC(=O)Nc2ccc(Cl)cc2)cc1 | -2.49%
CCCCc1nc2ccccc2c(NC(=O)CN2CCN(C)CC2)c1CCC | -1.26%
COc1cc(NCCCC#N)c2ncccc2c1 | -2.3%
Cc1ccc(C(=O)Nc2nnc(-c3cccs3)s2)cc1C | -0.3%
Cc1noc(C)c1C(=O)NC(C)c1ccc2c(c1)OCO2 (stereo not given) | -9.41%
Cc1ccc(-c2nnc(SC(C)C#N)n2N)cc1 (stereo not given) | 2.26%
C=C(C)c1cccc(C(C)(C)NC(=O)N2CCN(c3ncccn3)CC2)c1 | 1.26%

Compound | inhibition
CCCn1c(=O)c2ccccc2n2c(SCC(=O)/C(C#N)=C(\C)N)nnc12 | -5.05%
O=c1cc(-c2ccccc2)[nH]c2nc(Cl)ccc12 | -1.33%
O=S1(=O)CCN2C(=N1)SC1=C2CCN(Cc2ccccc2)C1 | 1.02%
CC1CC2C3CCC4=CC(=O)C=C[C@]4(C)[C@@]3(F)[C@@H](O)C[C@]2(C)[C@@]1(O)C(=O)CO (stereo not given in full) | 0.93%
CC(C)NS(=O)(=O)c1ccc(OCC(=O)Nc2ccc3c(c2)OCCO3)cc1 | -7.01%
O=C(NCCN1CCOCC1)c1c(F)c(F)c(F)c(F)c1F | -0.16%
CCc1ccc(N(CC)c2ncnc3nc[nH]c23)cc1 | -2.13%
C=CC1(C)CC(=O)C2(O)C(C)(O1)C(OC(C)=O)C(O)C1C(C)(C)CCC(O)C12C (stereo not given) | -0.45%
CCOC(=O)C1=C(CC)Nc2ccccc2N=C1NC(=O)c1cccc(S(=O)(=O)N2CCCC2)c1 | -3.82%
CCOC(=O)/C=c1\s/c(=C\c2ccccc2OC)c(=O)n1CC(=O)N1CCOCC1 | -5.13%
CCC(=O)Nc1cccc(NC(=O)CSc2nnc(-c3ccc(NS(C)(=O)=O)cc3)n2C)c1 | -0.45%
COc1ccc(CNC2CCCCC2)cc1 | -2.8%
CCCCSc1nnc(-c2ccc(NC(=O)CC)cc2)n1C | -0.77%
C=CCn1c(N)c(S(=O)(=O)c2cccs2)c2nc3ccccc3nc21 | -4.06%
O=C(OCC(=O)c1cccs1)C1=COCCO1 | -6.24%
COc1cccc(NC(=O)C(C)Oc2ccccc2)c1 (stereo not given) | 86.4% (active)
Cc1ccc(C)c(NC(=O)C2CC(=O)N(C(C)C)C2)c1 (stereo not given) | -3.18%
Cc1cc2c(cc1C)NC(c1ccccn1)C1=C(CC(C)(C)CC1=O)N2 (stereo not given) | 0.74%
Cc1cccn2c(=O)c3cc(C(=O)N4COCC4(C)C)n(C)c3nc12 | 0.48%
Cc1ccc2[nH]c3c(c2c1)CN(C(=O)CN1CCN(c2ccccc2)CC1)CC3 | 92.3% (active)

Compound | inhibition
O=C(CN(c1ccc2c(c1)OCCO2)S(=O)(=O)c1ccccc1)Nc1ccc2c(c1)OCO2 | 31.2%
CSCCC(Nc1nc2ccccc2s1)C(=O)O (stereo not given) | 2.67%
O=C1c2oc3ccc(Br)cc3c(=O)c2C(c2cccc(F)c2)N1CCO (stereo not given) | -0.86%
Oc1cc2c(cc1O)CN(C(=S)NCCc1ccc(Cl)cc1)CCC2 | 77.6% (active)
CCN(CC)C(=O)CSc1nnc(-c2ccc(S(=O)(=O)NCc3ccccc3Cl)cc2)o1 | 1.83%
CCC1(C)CC(=O)NC1=O (stereo not given) | 0.1%
O=C(CCc1ccccc1)Nc1ccc(NC(=O)C2CC2)nc1 | -2.83%
CC(=O)c1c(C)c[nH]c1C | 3.14%
Cn1c(=O)[nH]c(=O)c2c1nc(Br)n2CCCCSc1nc2ccccc2o1 | 2.94%
COc1ccccc1NC(=O)CSc1nnc(Cn2nnc(-c3ccccc3)n2)n1-c1ccccc1 | 2.15%
CC1CN(c2cc(=O)n(-c3cccc(Br)c3)c(=O)[nH]2)CC(C)O1 (stereo not given) | 1.65%
CCCCn1c(=S)[nH]c2ncccc2c1=O | -6.13%
O=C(c1ccccc1)c1ccc2nc(N3CCCCC3)c3nncn3c2c1 | -6.65%
Cc1ccc(C(c2sc3nc(C)nn3c2O)N2CCN(c3ccc(F)cc3)CC2)cc1 (stereo not given) | 2.37%
NC(=NC(=O)c1ccccc1)C1=C(O)CCC1=O | 0.78%
Cc1c(-c2nn(C)c(=O)c3ccccc23)oc2ccc(F)cc2c1=O | 89.8% (active)
Cc1ccc(N2CCN(c3ccc(C)cc3)C2c2ccccn2)cc1 | 0.05%
Cc1ccnc(N2C(=O)c3ccccc3C2Nc2ccc3c(c2)OCCO3)c1 (stereo not given) | 1.75%
O=C(O)CCC(=O)NCc1ccc2[nH]c3c(c2c1)CCCC3 | 62.8% (active)
O=C(CCN1C(=O)c2ccccc2C1=O)NCCN1CCOCC1 | -1.37%
